Drawing on ChEMBL document CHEMBL3988442, “University of Dundee, Small-Polar-MMV Screening Library” (2021), this text covers Percent Effect for 10 compounds.

For some assays here: Entries with a potency or affinity are not part of this list.

What all share (set-up): scale not given: direction of the effect not stated beside the values
The target of assay [1] is Protein translocase subunit SecA (Escherichia coli (strain K12)) (UniProt P10408). Briefly: Assay to Identify E. coli SecA ATPase Inhibitors. It is filed as functional. To be noted: 30 µM.
Protein translocase subunit SecA (Escherichia coli (strain K12)), sequence (P10408 whole entry): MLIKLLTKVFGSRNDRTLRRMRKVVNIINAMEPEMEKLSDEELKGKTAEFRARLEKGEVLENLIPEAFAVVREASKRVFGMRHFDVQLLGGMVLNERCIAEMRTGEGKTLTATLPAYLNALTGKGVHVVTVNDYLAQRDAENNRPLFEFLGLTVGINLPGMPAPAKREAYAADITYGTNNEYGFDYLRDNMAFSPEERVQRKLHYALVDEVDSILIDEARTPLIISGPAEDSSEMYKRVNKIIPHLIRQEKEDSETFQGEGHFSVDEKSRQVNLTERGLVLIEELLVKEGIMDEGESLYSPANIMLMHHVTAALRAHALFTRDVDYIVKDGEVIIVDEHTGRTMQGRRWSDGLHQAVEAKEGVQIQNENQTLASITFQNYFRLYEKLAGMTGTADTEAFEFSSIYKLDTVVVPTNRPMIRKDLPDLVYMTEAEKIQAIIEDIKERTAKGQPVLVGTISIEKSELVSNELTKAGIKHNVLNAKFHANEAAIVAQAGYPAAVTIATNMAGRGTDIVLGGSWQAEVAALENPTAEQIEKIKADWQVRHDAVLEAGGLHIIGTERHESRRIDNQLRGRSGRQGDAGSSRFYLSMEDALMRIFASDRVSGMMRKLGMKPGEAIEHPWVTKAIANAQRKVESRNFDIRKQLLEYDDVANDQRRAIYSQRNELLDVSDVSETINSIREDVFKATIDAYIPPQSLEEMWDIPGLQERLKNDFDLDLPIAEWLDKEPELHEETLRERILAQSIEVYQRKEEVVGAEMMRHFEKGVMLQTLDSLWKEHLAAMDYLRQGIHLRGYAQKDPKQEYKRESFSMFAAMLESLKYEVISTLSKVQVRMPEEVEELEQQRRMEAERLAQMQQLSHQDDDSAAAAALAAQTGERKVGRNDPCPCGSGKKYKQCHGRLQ
Assay [2] has as its target T1, Ubiquitin-activating enzyme e1, putative (Leishmania donovani (strain BPK282A1)) (UniProt E9BSI1).
T1 sequence (whole entry): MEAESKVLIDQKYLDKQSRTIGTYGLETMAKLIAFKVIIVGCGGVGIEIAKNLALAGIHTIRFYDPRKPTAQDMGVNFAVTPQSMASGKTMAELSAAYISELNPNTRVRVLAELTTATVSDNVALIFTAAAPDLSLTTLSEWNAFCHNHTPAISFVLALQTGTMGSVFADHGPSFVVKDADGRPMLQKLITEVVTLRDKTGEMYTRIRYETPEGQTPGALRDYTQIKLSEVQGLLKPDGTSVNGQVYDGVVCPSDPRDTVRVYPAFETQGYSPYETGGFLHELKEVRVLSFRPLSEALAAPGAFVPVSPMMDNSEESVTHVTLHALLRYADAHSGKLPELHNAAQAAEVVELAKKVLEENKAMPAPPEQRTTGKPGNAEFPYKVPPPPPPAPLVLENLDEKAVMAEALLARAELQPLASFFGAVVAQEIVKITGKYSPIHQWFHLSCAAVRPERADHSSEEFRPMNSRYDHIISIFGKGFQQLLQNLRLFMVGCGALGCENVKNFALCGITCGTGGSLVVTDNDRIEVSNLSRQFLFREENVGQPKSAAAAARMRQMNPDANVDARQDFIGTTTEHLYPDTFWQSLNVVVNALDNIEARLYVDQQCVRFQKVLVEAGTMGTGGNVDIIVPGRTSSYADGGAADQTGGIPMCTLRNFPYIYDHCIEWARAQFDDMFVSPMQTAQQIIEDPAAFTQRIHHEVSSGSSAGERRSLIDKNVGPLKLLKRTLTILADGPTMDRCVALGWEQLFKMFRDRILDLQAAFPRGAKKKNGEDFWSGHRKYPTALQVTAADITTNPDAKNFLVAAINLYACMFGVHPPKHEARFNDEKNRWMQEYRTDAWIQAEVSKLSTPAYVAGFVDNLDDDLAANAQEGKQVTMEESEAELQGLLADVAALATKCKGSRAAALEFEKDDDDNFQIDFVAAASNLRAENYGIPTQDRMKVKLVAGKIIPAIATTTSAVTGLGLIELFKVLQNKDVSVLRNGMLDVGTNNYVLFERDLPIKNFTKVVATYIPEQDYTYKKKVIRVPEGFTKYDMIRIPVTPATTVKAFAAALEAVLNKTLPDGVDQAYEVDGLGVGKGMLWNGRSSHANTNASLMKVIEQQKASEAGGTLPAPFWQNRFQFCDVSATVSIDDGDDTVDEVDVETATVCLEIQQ
Nature of the assay: Leishmania donovani Ubiquitin Activating Enzyme (LdE1). Type of assay: functional. The settings on record: 30 µM.

Assay [3] addresses AMP-activated protein kinase, AMPK (Homo sapiens) (UniProt P54646+O43741+P54619+Q9UGJ0+Q9Y478+Q13131+Q9UGI9). Nature of the assay: AMP-dependent Kinase enzyme assay. An in vitro enzyme assay that detects ADP turnover that is directly proportional to AMPK activity. This uses naive AMPK that is activated during the assay with MK-8722. It is filed as functional. To be noted: 30 µM.

Assay [4] addresses Sialic acid-binding Ig-like lectin 9 (Homo sapiens) (UniProt Q9Y336). Nature of the assay: Hs-Siglec9 ALPHAscreen SOP 20170721. To be noted: 10 µM.
The test system of the next assay is Trypanosoma cruzi. Nature of the assay: Trypanosoma cruzi phosphomannomutase and mannose-1-phosphate guanylyltransferase assay. Type of assay: functional. The settings on record: 10 µM.
Assay [5] has as its target T2, Arginase-2, mitochondrial (Homo sapiens) (UniProt P78540).
T2 sequence (whole entry): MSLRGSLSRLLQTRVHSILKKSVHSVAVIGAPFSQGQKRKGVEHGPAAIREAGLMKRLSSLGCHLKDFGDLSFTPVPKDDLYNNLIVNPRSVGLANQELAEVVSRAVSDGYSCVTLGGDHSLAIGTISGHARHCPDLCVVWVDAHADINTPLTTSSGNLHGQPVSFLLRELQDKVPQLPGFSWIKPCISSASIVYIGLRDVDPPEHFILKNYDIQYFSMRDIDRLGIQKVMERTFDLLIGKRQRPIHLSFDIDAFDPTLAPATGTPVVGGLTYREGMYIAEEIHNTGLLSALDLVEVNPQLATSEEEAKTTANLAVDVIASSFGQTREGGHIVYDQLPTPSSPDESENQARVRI
Nature of the assay: in vitro enzyme assay to detect the production of urea directly proportional to the activity of Arginase II. Also: in the data most compounds retested in dose-response had high values. Type of assay: functional. The settings on record: 33.3 µM.

Assay [6] addresses T3, Proteasome subunit beta (Trypanosoma cruzi) (UniProt O96673).
T3 sequence (whole entry): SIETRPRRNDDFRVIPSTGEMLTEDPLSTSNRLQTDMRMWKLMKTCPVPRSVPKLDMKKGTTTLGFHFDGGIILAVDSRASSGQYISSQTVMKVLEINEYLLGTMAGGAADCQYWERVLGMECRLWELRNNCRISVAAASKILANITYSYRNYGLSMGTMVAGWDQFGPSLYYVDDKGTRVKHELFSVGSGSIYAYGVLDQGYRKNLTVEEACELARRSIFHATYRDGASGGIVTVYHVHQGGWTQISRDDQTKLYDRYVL
Nature of the assay: Trypanosoma cruzi proteasome chymotrypsin-like activity (TcProtChymo) assay. Also: in the data most compounds retested in dose-response had high values. It is filed as functional. To be noted: 9.37 µM.

The species entered for the next assay is Homo sapiens. Nature of the assay: To identify inhibition of the IFN signalling (Jak-Stat) pathway via expression of an eGFP reporter gene under the control of an IFN-stimulated response element (ISRE) containing MxA promoter. It is filed as functional. To be noted: 30 µM.
In assay [7] the target is T4, Tyrosyl-tRNA synthetase, putative (Trypanosoma cruzi (strain CL Brener)) (UniProt Q4DSP6).
T4 sequence (whole entry): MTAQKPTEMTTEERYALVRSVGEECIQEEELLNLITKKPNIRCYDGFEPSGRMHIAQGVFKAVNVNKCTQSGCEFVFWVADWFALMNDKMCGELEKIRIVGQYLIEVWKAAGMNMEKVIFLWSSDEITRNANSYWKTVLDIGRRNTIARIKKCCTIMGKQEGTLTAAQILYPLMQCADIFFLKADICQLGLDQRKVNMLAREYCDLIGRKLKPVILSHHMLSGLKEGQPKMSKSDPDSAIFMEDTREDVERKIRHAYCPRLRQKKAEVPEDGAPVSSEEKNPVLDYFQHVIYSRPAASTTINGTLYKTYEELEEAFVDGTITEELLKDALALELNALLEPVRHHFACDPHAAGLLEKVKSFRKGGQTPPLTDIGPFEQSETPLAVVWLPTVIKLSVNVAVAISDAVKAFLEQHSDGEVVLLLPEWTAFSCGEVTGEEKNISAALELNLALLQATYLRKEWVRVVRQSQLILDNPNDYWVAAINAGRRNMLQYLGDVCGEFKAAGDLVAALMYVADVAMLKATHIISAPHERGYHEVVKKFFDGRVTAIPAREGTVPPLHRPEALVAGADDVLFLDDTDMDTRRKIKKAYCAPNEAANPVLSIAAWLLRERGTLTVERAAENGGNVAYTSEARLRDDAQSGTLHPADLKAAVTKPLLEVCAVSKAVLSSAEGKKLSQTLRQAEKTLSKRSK
Briefly: Trypanosoma cruzi tyrosyl tRNA synthetase (TcYRS) _High Tyrosine SOP. Also: in the data most compounds retested in dose-response had high values. It is filed as functional. To be noted: 30 µM.

Assay [8] addresses T4, Tyrosyl-tRNA synthetase, putative (Trypanosoma cruzi (strain CL Brener)). Nature of the assay: Trypanosoma cruzi tyrosyl tRNA synthetase (TcYRS) SOP. Type of assay: functional. The settings on record: 30 µM.
For assay [9], the target named is Chromo domain-containing protein 1 (Saccharomyces cerevisiae (strain ATCC 204508 / S288c) (Baker's yeast)) (UniProt P32657). Nature of the assay: ScCHD-1 Enzyme Inhibition Assay. Also: in the data most compounds retested in dose-response had high values. Type of assay: functional. To be noted: 30 µM.
Chromo domain-containing protein 1 (Saccharomyces cerevisiae (strain ATCC 204508 / S288c) (Baker's yeast)), sequence (P32657 whole entry, the tested form may be a part): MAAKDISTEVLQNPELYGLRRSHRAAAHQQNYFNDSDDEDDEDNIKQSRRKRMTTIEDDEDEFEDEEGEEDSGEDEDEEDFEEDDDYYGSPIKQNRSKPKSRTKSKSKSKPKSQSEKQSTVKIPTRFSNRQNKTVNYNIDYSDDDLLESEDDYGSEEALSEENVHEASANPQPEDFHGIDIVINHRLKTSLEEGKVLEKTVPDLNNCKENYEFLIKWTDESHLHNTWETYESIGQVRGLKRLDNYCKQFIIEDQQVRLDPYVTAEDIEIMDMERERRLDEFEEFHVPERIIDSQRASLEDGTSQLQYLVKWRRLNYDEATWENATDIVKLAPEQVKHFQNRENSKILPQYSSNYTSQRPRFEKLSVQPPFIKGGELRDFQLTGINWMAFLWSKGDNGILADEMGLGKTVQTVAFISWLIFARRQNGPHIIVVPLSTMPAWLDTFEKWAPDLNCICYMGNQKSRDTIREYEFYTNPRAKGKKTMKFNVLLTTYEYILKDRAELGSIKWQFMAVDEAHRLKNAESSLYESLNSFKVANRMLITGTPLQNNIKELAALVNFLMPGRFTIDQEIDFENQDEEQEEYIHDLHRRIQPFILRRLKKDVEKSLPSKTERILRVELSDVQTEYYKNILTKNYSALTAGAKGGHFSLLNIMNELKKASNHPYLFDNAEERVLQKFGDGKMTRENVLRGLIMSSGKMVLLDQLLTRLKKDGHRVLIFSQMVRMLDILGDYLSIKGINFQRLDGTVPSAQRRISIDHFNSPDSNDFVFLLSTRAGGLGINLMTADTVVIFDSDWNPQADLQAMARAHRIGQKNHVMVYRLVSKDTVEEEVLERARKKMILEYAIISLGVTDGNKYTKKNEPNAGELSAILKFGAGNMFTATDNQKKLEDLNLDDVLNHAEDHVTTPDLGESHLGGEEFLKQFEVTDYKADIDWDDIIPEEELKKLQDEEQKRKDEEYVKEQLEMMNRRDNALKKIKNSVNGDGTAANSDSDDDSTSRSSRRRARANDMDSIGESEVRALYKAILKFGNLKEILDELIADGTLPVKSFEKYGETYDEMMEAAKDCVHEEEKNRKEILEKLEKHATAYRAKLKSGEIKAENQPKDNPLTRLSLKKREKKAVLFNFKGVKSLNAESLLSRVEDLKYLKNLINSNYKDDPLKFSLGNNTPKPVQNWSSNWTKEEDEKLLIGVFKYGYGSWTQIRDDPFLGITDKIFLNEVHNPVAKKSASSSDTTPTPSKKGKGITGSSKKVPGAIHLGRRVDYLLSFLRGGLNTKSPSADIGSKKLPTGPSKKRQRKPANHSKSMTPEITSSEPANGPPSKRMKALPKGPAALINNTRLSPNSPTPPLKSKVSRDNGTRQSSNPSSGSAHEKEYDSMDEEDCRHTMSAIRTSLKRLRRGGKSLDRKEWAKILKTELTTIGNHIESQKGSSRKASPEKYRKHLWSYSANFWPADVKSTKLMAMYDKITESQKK

Sialic acid-binding Ig-like lectin 9 (Homo sapiens), sequence (Q9Y336 whole entry): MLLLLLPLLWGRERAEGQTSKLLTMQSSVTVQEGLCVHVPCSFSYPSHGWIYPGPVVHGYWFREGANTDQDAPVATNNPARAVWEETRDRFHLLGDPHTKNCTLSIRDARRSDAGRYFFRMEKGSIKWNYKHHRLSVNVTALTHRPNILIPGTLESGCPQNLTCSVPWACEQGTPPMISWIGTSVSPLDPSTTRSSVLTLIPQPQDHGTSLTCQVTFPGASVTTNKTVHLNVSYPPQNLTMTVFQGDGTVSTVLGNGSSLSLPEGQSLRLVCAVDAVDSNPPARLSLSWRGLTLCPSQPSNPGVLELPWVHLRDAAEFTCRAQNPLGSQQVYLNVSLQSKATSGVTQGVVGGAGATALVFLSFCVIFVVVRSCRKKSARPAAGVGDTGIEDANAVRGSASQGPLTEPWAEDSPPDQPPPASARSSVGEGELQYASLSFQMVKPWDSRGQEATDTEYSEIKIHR

On to `CCn1cnnc1CNC(=O)N(C)Cc1ccc2c(c1)OCCO2`, for which the Percent Effect in [1] is -0.341%; in [2] it was -16.2%; in assay [3], -15.5%; in assay [4], -4.03%; in the assay with Trypanosoma cruzi it was 0.66%; in assay [5] it was -14.8%. Besides, the Percent Effect is 14.6% in assay [6]; 2.89% in the assay filed under Homo sapiens; 9.36% in assay [7]; 25.9% in assay [8]; -8.11% in assay [9].

For the compound `O=C(c1ccc2c(c1)COC2)N1CCC(Nc2cccnn2)CC1`, the Percent Effect in assay [1] was -4.96%; in assay [2], 13%; in assay [3] it was -6.23%; in assay [4], 11.4%; in the assay on Trypanosoma cruzi it was 5.06%; in assay [5], -3.56%. The Percent Effect in assay [6] is 1.52%; in the assay listed under Homo sapiens, 21.5%; in assay [7], 8.74%; in assay [8] it was 24.4%; in assay [9] it was -7.05%.

Take `CCN(CC(=O)NC(C)C)S(=O)(=O)N1CCC(C)C1` (stereo not given): the Percent Effect is -2.1% in assay [1]; 0% in [2]; -2.33% in assay [3]; -4.69% in assay [4]; 2.05% in the assay on Trypanosoma cruzi; 1.24% in [5]. Moreover, the Percent Effect in assay [6] was 5.24%; in the assay filed under Homo sapiens, -14.3%; in assay [7], 1.07%; in assay [8], 6.17%; in assay [9], -6.4%.

Turning to `O=C1N(c2cccc(Cl)c2)Cc2nc(=O)n(Cc3cccc(F)c3)n21`, the Percent Effect in [1] is -2.59%; in [2], -1.33%; in [3], 3.81%; in [4], 5.37%; with Trypanosoma cruzi, -4.71%; in assay [5] it was -10.4%. The Percent Effect is 6.1% in assay [6]; 7.11% in the assay listed under Homo sapiens; -1.06% in assay [7]; 2.56% in assay [8]; -8.79% in assay [9].

Turning to `COCc1noc(C2(c3ccc(F)cc3)CCOCC2)n1`, the Percent Effect is 3.24% in assay [1]; 8.11% in assay [2]; 7.86% in [3]; 11.7% in [4]; -7.72% with Trypanosoma cruzi; -3.81% in [5]. In addition, the Percent Effect in assay [6] was 11.4%; in the assay listed under Homo sapiens, 40.2%; in assay [7] it was 0.529%; in [8], -2.44%; in assay [9], -5.88%.

For the compound `O=C(c1ccc[nH]1)N1C[C@H]2CC[C@@H]1CN(C1Cc3ccccc3C1)C2`, the Percent Effect is -0.308% in assay [1]; 8.11% in assay [2]; -3.81% in [3]; 12.3% in assay [4]; 3.62% in the assay with Trypanosoma cruzi; 23.1% in assay [5]. Moreover, the Percent Effect was 10.7% in assay [6]; -4.7% in the assay filed under Homo sapiens; 6.45% in assay [7]; 18.5% in [8]; -2.58% in [9].

As for `O=C1NC(c2ccccc2)=N[C@@]12CC[C@@H]1CN(CC3CCOCC3)C[C@@H]12`, the Percent Effect in [1] was -1.53%; in assay [2], 0%; in [3] it was 5.75%; in assay [4] it was -1.86%; in the assay with Trypanosoma cruzi it was -1.54%; in assay [5], -48.6%. Besides, the Percent Effect in assay [6] is 0.684%; in the assay listed under Homo sapiens it was -0.209%; in assay [7], -27.1%; in assay [8], -5%; in assay [9] it was -1.93%.

On to `Cc1cnc(CN2CCCC(c3cc(C(N)=O)[nH]n3)C2)o1` (stereo not given), for which the Percent Effect in [1] was 1.3%; in assay [2], 24.3%; in assay [3] it was -15.7%; in assay [4], -4.2%; in the assay with Trypanosoma cruzi, 0.472%; in assay [5] it was -16.8%. Besides, the Percent Effect was 17.1% in assay [6]; -3.25% in the assay filed under Homo sapiens; 5.42% in [7]; 18.5% in assay [8]; -9.23% in assay [9].

`Cc1cn(-c2ccccc2)nc1NS(=O)(=O)c1cccc(C(=O)O)c1`: the Percent Effect in [1] is -4.24%; in assay [2], 0%; in [3], 9.15%; in assay [4], -6.49%; with Trypanosoma cruzi, -9.01%; in assay [5], 5%. The Percent Effect in assay [6] is 14.4%; in the assay filed under Homo sapiens, 10.4%; in assay [7], -5.38%; in [8], -5%; in [9], -7.14%.

Take `CC(C)N(C)Cc1nnc2n1CCN(Cc1ccncc1)CC2`: the Percent Effect in [1] is -1.23%; in assay [2], 8%; in assay [3], 2.82%; in assay [4], -4.03%; with Trypanosoma cruzi it was -3.67%; in [5], -54.7%. The Percent Effect was 2.73% in assay [6]; 1.94% in the assay listed under Homo sapiens; -2.08% in assay [7]; 5% in [8]; -6.5% in [9].
